Screening data: PubChem, The Scripps Research Institute Molecular Screening Center
PAFAH1B2 inh: PAFAH1B2 enzyme inhibitors, primary screen, biochemical, fluorescence polarization, human; Platelet-activating factor acetylhydrolase IB subunit alpha2 (Homo sapiens), P68402; recombinant PAFAH1B2, FP-rhodamine activity probe; inhibition, % at 3.39 µM; actives 1.2% (n = 340,000);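 active = inhibition above the mean of all tested compounds plus 3 SD, cut at about 24% in these data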
ZTA counter: ZTA (EBV) inhibition in EBNA-1 counter-screen; P03206; ZTA-DNA binding, fluorescence polarization; inhibition, % at 11 µM; actives 0.15% (n = 320,000); in the data active = inhibition above about 33%
PAFAH1B3 inh: PAFAH1B3 enzyme inhibitors, primary screen, biochemical, fluorescence polarization, human; Platelet-activating factor acetylhydrolase IB subunit alpha1 (Homo sapiens), Q15102; recombinant PAFAH1B3, FP-rhodamine probe; inhibition, % at 3.39 µM; actives 0.28% (n = 340,000);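 active = inhibition above the screen-wide average of all tested compounds plus 3 SD, cut at about 25% in these data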
pPAFAH FP inh: pPAFAH enzyme inhibitors, primary screen, biochemical, fluorescence polarization, human; recombinant pPAFAH, FP-rhodamine probe fluorescence polarization; inhibition, % at 3.39 µM; actives 1.5% (n = 330,000);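 active = inhibition above the mean inhibition across the screen plus 3 SD, cut at about 25% in these data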;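 also: inhibitors block binding of the rhodamine activity-based probe so polarization drops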
Target sequence (Q13093 whole entry, looked up): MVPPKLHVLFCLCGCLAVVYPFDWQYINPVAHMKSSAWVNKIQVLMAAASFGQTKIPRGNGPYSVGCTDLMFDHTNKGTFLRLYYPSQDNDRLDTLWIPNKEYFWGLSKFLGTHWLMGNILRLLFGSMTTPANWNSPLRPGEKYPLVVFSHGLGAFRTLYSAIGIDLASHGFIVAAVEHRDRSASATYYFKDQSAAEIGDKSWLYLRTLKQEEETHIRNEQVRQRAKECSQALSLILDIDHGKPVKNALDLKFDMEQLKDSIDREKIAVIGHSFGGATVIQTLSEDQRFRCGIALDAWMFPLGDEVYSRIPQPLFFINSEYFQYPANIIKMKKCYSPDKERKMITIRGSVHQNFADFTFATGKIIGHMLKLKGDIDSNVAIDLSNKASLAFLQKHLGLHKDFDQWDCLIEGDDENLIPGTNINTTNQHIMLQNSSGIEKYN
EBNA-1 inh: EBNA-1 DNA-binding inhibitors, primary screen, biochemical, fluorescence polarization | inhibition, % at 14.8 µM | actives 0.34% (n = 300,000) | AID 1950, 2009; in the data active = inhibition above about 28%
PAFAH2 inh: PAFAH2 enzyme inhibitors, primary screen, biochemical, fluorescence polarization, human | Platelet-activating factor acetylhydrolase 2, cytoplasmic (Homo sapiens), Q99487 | recombinant PAFAH2, FP-rhodamine activity probe | inhibition, % at 3.39 µM | actives 0.99% (n = 340,000);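 active = inhibition above the mean over all tested compounds plus 3 SD, cut at about 30% in these data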;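 also: inhibitors block probe labeling of enzyme so polarization drops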
PAFAH2 FP conf: PAFAH2 enzyme inhibitors, confirmation, biochemical, fluorescence polarization, human | actives 65% (n = 2,300) | inhibition, % at 3.39 µM | shares compounds with PAFAH2 inh | recombinant PAFAH2, FP-rhodamine activity probe;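 active = mean inhibition over three repeats above a set limit taken from the earlier primary screen, cut at about 30% in these data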;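 also: inhibitor blocks binding of rhodamine activity probe so polarization falls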
Of the large screens only hits and unclear results are named; the others gave an inactive call (follow-up assays come after a bar, where shown). Only some compounds are listed: those with a hit (about 2.9% of all), similar ones and a draw of the others.

CC(=O)Nc1cccc2c1Cc1ccccc1-2	PAFAH2 inh 42 | PAFAH2 FP conf inactive
CCc1ccc(NC(=O)COC(=O)CCc2nc3cc(S(=O)(=O)N(CC)CC)ccc3n2C)cc1	PAFAH2 inh 62.6 | PAFAH2 FP conf 74.7
COc1ccc([C@@H]2CC=C(C(=O)O)[C@H](c3ccc(C)cc3)N2S(=O)(=O)c2ccc(C)cc2)cc1OC	none (no result: ZTA counter, EBNA-1 inh)
Cc1cc2c(=Cc3ccc(N(C)C)cc3)c3ccccc3n2[n+]1C	none (no result: ZTA counter, pPAFAH FP inh, EBNA-1 inh)
NS(=O)(=O)c1ccc(CCNC(=O)COC(=O)C2CCN(c3ccc(C(F)(F)F)cn3)CC2)cc1	none
O=C(NC(Cc1ccccc1)C(=O)O)/C(=C\c1ccccc1)NC(=O)c1ccc(Br)o1 (centres undefined)	none
Cc1nn(-c2ccccc2)c(Cl)c1/C=C1\SC(=S)NC1=O	none
CCc1ccc(/C=C2\Oc3c(ccc(O)c3CN3CCN(C)CC3)C2=O)cc1	PAFAH2 inh 58 | PAFAH2 FP conf 53
O=C(OCCCc1cc2ccccc2c(=O)o1)c1ccc2c(c1)OCO2	PAFAH2 inh 38 (no result: EBNA-1 inh) | PAFAH2 FP conf inactive
O=C(NCCNC(=O)c1ccccc1Br)c1cccnc1	none
COc1ccccc1N1CCN(CCCNC(=O)C2CCCN(c3ncnc4c3nc3n4CCCCC3)C2)CC1 (centres undefined)	none
Cc1ccc(C(=O)NCC(=O)OCC(=O)NC2CCCC(C)C2C)s1 (centres undefined)	PAFAH2 inh 48 | PAFAH2 FP conf 31
CCCC(C(=O)NCC1CCCO1)N(Cc1ccco1)C(=O)CNS(=O)(=O)c1ccccc1 (centres undefined)	none
O=C(NC(=S)Nc1ccccc1N1CCOCC1)c1ccc(Br)cc1	none
CC1CCCC(NC(=O)CNC(=O)c2cccs2)C1C (centres undefined)	none
CCOC(=O)Nc1nc(-c2ccccc2)c(C(=O)c2ccccc2)s1	PAFAH2 inh 41 | PAFAH2 FP conf 42
CCN1CCN(Cc2c(O)ccc3c2O/C(=C\C=C\c2ccccc2)C3=O)CC1	PAFAH2 inh 36 | PAFAH2 FP conf 32
CN(Cc1nc(Cc2cccc(F)c2)no1)CC1CCOCC1	none
O=C(O)CN1C(=O)/C(=C\c2cc(Br)ccc2OCc2ccc(Cl)cc2)SC1=S	PAFAH2 inh 31.6 (no result: ZTA counter, pPAFAH FP inh, EBNA-1 inh) | PAFAH2 FP conf inactive
COc1ccccc1CNC(=O)COC(=O)c1ccc(C)c(S(=O)(=O)N2CCOCC2)c1	none
O=C1N(c2ccc3c(c2)OCCO3)C(c2ccccc2)C1(F)F (centres undefined)	PAFAH2 inh 100.9 | PAFAH2 FP conf inactive
O=C(Cc1c(F)cccc1Cl)NNC(=O)c1ccc(Br)s1	none (no result: ZTA counter, EBNA-1 inh)
O=S(=O)(NCc1ccccc1)c1ccc(F)cc1Br	none
COc1ccc(C(=O)OCC2CC(c3ccccc3)=NO2)cc1OC (centres undefined)	PAFAH2 inh 68 | PAFAH2 FP conf 60
COc1ccc(C(=O)OCn2nnc3ccccc3c2=O)cc1	PAFAH2 inh 43 | PAFAH2 FP conf 37
O=C(CC12CC3CC(CC(C3)C1)C2)NCC(=O)N1CCc2ccccc2C1	PAFAH2 inh 81 | PAFAH2 FP conf 71
O=C(CCCOc1ccccc1)N1CCN(c2ccccc2)CC1	none
Cc1ccc(C)c(NC(=O)COC(=O)c2ccc(S(=O)(=O)N3CCCCC3)cc2)c1	none (no result: EBNA-1 inh)
O=C(O)CN=C(NS(=O)(=O)c1ccc(Cl)cc1)c1ccccc1	PAFAH2 inh 35 | PAFAH2 FP conf inactive
Cc1c(C(=O)OC2CCCC2C)[nH]c2c1C(=O)CCC2 (centres undefined)	PAFAH2 inh 59 | PAFAH2 FP conf 39
Cc1cccc(NC(=O)COC(=O)c2ccc3c(c2)OCO3)c1C	PAFAH2 inh 40 | PAFAH2 FP conf 42
CC1CCCCC1NC(=O)COC(=O)c1ccc2c(c1)NC(=O)CS2 (centres undefined)	PAFAH2 inh 85.6 (no result: ZTA counter, EBNA-1 inh) | PAFAH2 FP conf 76.9
O=C(O)CN1C(=O)C(=O)N(Cc2ccc(C(F)(F)F)cc2)C1=O	none
Cc1nn(C(=O)c2nn(C)cc2[N+](=O)[O-])c(C)c1Br	none
Cc1ccc(C)c(NC(=O)COC(=O)c2ccc3c(c2)OCO3)c1	none
